Source: PubChem
D1 antag: blocks dopamine activation of the human D1 receptor | AID 504652 | 3.2% of 360,000 active | HEK293 TREx D1 cells, calcium flux, dopamine EC80; stronger effect = lower value | P21728 | activity change, negative = inhibition, % at 10 µM; in the data active = activity change below about -30%; note: % is set by controls: 0 for no effect and ±100 for the full control effect
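Using tetracycline-induced force-coupled D1 Hek293 cells and a calcium dye, signals were followed for 180 s after compound, then for 180 s after EC80 dopamine, to detect inhibitors.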
DRD3 agonist: agonists of human D3 dopamine receptor; max activation, %; AID 652048; 0.58% of 410,000 active; D3R DiscoveRx beta-arrestin cells, luminescence, 90 min; P35462; in the data active = max activation above about 30%; note: 0% is about no effect
Target sequence (P35462 whole entry, looked up): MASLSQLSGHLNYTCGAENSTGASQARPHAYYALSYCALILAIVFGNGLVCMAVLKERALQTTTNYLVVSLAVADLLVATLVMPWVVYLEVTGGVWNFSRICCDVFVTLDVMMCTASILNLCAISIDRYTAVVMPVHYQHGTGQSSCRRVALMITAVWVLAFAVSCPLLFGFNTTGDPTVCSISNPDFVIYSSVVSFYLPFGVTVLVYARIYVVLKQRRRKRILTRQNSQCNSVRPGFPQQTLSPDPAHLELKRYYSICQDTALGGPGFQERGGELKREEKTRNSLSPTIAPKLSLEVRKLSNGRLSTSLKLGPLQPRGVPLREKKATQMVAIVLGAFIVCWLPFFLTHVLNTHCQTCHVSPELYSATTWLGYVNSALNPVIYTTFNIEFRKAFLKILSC
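Agonist-mode cell screen: cells plated at 1500/well and incubated overnight at 37 °C, then exposed to library compounds for 90 min at 37 °C. Detection reagent was added for 30–60 min at room temperature, and luminescence was read.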
D1 potentiator: human D1 dopamine receptor positive modulation; P21728; HEK293 TREx D1 cells, calcium flux, dopamine EC20 potentiation; potentiation, % at 10 µM; 0.036% of 360,000 active; AID 504651; in the data active = potentiation above about 30%; note: 0% is about no effect
D3 antag: blocks the human D3 dopamine receptor; P35462; max response, negative = inhibition, %; 2.5% of 360,000 active; D3R cells, DiscoveRx beta-arrestin luminescence, antagonist mode; stronger effect = lower value; in the data active = max response below about -50%; inconclusive = no clear call, values can overlap the other calls; note: % is set by controls: 0 for no effect and ±100 for the full control effect
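Cells plated overnight at 1500 cells/well, then exposed to library compounds with dopamine controls for 90 minutes at 37 degrees C. DiscoveRx reagent added for 30–60 minutes at room temperature; luminescence read, quantitative HTS format.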
D1 ag: activates the human D1 dopamine receptor | P21728 | HEK293 T-REx D1 cells, calcium flux, agonist mode | activation, % at 2 µM | 1% of 360,000 active; in the data active = activation above about 30%; note: 0% is about no effect
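Agonism was scored from calcium flux recorded over 180 s (1 read/s) after pintool compound addition, following a 10-cycle baseline. Cells were inducible force-coupled HEK293 TREx D1, plated overnight at 30 C and loaded with no-wash calcium dye.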
BCR signal inh: blocks chronic active B-cell receptor signaling; 0.05% of 340,000 active; AID 493014; Potency, µM (highest dose often 46.1 µM), for the others: at the top dose activity change, negative = inhibition, hits mostly inhibitors; ABC-DLBCL IkBa-CBG/CBR reporter, luminescence ratio, 4 h; active = well fitted inhibition curve with a large enough effect in the signal ratio, with a control signal flat, not every such curve was filed as active; inconclusive = small, poorly fitted or top-dose-only effect, or effect the other way, or a change in a side signal; the % refers to the signal ratio;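 note: potency is the fitted concentration of half-maximal effect; plate controls were basal doxycycline-induced cells for no effect and cells given 10 µM MG132 for full effect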
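Compounds up to 46 uM were incubated four hours with TMD8 cells whose green CBG68 luciferase is fused to IkappaBalpha; red CBR luminescence normalised the signal, and concentration-effect curves were fitted to fusion, red and ratio data.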
Active calls of the source: *; ? = inconclusive; · = not tested or not shown. Compounds with a hit are over-represented: about 6% of the library has one in this group of screens.

SMILES	D1 antag	DRD3 agonist	D1 potentiator	D3 antag	D1 ag	BCR signal inh
Cc1n[nH]c(C)c1CCCCOc1ccccc1[N+](=O)[O-]	-33*	1	-5	15	19	-20%
C=Cc1ccccc1	·	10	·	·	·	·
COc1ccc(NS(=O)(=O)c2ccc3c(c2)OCCO3)cc1OC	-22	13	0	8	15	-16%
COc1ccc(N(CC(=O)Nc2ccc(C)c(F)c2)S(=O)(=O)c2c(C)noc2C)cc1	-9	1	-3	4	7	0%
CN(C)CCN1CCN(C(c2cc3ccccc3o2)c2nnnn2C(C)(C)C)CC1 (centres undefined)	·	-4	·	0	·	·
COc1ccccc1-c1nc2c(c(SCC(=O)Nc3ccccc3F)n1)Cc1c(CO)cnc(C)c1O2	7	-5	1	·	0	·
Cc1cccc(NC(=O)c2ccc(C(=O)c3ccccc3)cc2)n1	-35*	1	0	-1	4	?
CCOC(=O)c1cc(CC)sc1NC(=O)CN1CCN(C(=O)c2ccco2)CC1	-27	1	-8	29	109*	-1%
O=C(O)c1ccc(S(=O)(=O)N[C@@H](Cc2ccc(O)cc2)C(=O)O)cc1	-11	·	-2	·	4	3%
Cc1ccc(C2(C)NC(=O)N(CC(=O)NC(=O)NC(C)(C)C)C2=O)cc1 (centres undefined)	2	33*	8	10	4	1%
CC1(C)OC[C@@H]2O[C@@]3(C(=O)O)OC(C)(C)O[C@H]3[C@@H]2O1	·	4	·	·	·	·
Oc1ccc(Nc2nc(-c3ccc(Cl)cc3)nc3ccccc23)cc1	-34*	2	-5	·	4	·
CCC(O)C1CCN(Cc2cn(Cc3ccccc3)nc2-c2cc3ccccc3o2)CC1 (centres undefined)	-15	2	-4	-22	64*	-19%
O=C(C[C@H]1CC[C@H]2[C@@H](COC[C@@H](O)CN2S(=O)(=O)c2ccc(F)cc2)O1)N[C@@H]1CCN(Cc2ccccc2)C1	·	-15	·	?	·	·
COc1ccc(-n2c(SCC(=O)N3CCc4ccccc43)nc3c([nH]c4ccccc43)c2=O)cc1	5	-7	-5	·	1	·
Cc1cc(F)ccc1-c1cc(C(=O)NC2CCCCC2)[nH]n1	·	-22	·	-83*	·	·
O=c1c2sc3ccccc3c2n(Cc2ccc(F)cc2)c(=O)n1Cc1ccccc1	32	-11	3	·	4	·
CNS(=O)(=O)c1cc(C(=O)O)ccc1OC	23	2	4	5	2	2%
C=CCNc1nc(Nc2ccc([N+](=O)[O-])cc2)nc(OCC)n1	-55*	-8	-9	5	3	-1%
Oc1ccc(CN2CCCCC2)nc1-c1ccccc1	12	13	7	-52*	3	4%
CCCNC(=O)c1ccc2c(=O)c(O)c(-c3cccc(Br)c3)[nH]c2c1	-36*	3	-8	0	6	-10%
CCC(=O)NC(c1cccs1)c1cc(Br)c2cccnc2c1O (centres undefined)	21	·	-2	·	-2	?
CN1CCN(c2ccc(NC(=S)NC(=O)c3cccc4c(Br)cccc34)cc2)CC1	-37*	-10	-9	-1	3	3%
Clc1nssc1=Nc1ccc(Br)cc1	-11	5	-6	5	34*	?
CC(C)CCn1cnc2c1c(=O)[nH]c(=O)n2Cc1ccccc1	10	2	0	-5	2	-4%
SMILES	D1 antag	DRD3 agonist	D1 potentiator	D3 antag	D1 ag	BCR signal inh
CCCCNc1nc2c(S(=O)(=O)c3ccc(Cl)cc3)nnn2c2ccsc12	-51*	5	-8	·	0	·
CC(=O)NC(c1cc(Cl)c2cccnc2c1O)C1CC1 (centres undefined)	-55*	·	4	·	4	8%
COc1ccc(-c2csc(/C(C#N)=C(\O)CSc3nccn3C)n2)cc1OC	-3	-5	-4	-55*	13	1%
COc1ccc2cc(CNCCOCCOCCNCc3ccc4cc(OC)ccc4c3)ccc2c1	·	-2	·	?	·	·
Cc1cc(C)c(NC(=O)c2cc(=O)c3ccccc3o2)c(C)c1	22	12	-3	17	1	1%
COC(=O)c1ccccc1NC(=O)NC1CC1	13	1	-2	1	0	3%
CCOC(=O)C1=C(O)C(=O)N(c2ccc(S(N)(=O)=O)cc2)C1c1ccc(Br)cc1 (centres undefined)	-2	-4	-1	-13	8	-4%
CCN(CC)C(=O)C1=C(C)N(Cc2ccc(OC)cc2)C(=O)C(CC(=O)NCc2cccc3ccccc23)C1 (centres undefined)	·	-13	·	?	·	·
CN(C)c1ccc(/C=N/N2C(=S)SC(C)(C)C2N(O)C(=O)Nc2ccc([N+](=O)[O-])cc2)cc1 (centres undefined)	-14	-2	-3	-67*	2	0%
CCCc1ccc(Oc2cn[nH]c2-c2ccc(O)c(C)c2O)cc1	-17	-11	-11	-11	33*	6%
Cc1ccc(NC(=O)Cn2c(O)c(N=NC(=O)c3cc([N+](=O)[O-])ccc3O)c3ccccc32)cc1	-40*	·	-7	·	-1	?
CCOC(=O)c1sc2nc(NC(=O)C(C)(C)C)sc2c1C	-21	34*	-6	33	10	?
Cc1cc(C)c(NC(=O)OCCN2CCOCC2)c(C)c1	2	-7	-2	-60*	1	1%
CCN(CCNC(=O)C1CCN(Cc2nc(-c3cccc(Cl)c3)oc2C)CC1)c1ccccc1	-44*	4	-5	-10	47*	?
Cc1nc2c(cc1N)nc(C)n2Cc1ccccc1	-1	-10	-2	-51*	3	0%
COc1cc(CC(=O)O)c([N+](=O)[O-])cc1OC	-18	-1	-10	11	2	?
CCOc1ccc(NC(=O)C(=O)NCCc2ccccc2)cc1	-27	-3	-3	·	-1	·
Cc1ccc(C)c2sc(N3CCN(C(=O)c4ccc([N+](=O)[O-])o4)CC3)nc12	-6	2	-1	?	5	8%
COC(=O)C1CCN(c2csc3ccc(Cl)cc3c2=O)CC1	8	11	7	·	3	·
O=C(NCCN1CCC(n2c(=O)[nH]c3ccccc32)CC1)c1ccncc1	·	-16	·	-107*	·	·
COc1cc(C2Nc3ccccc3-c3nnc(SCc4ccc(C)cc4)nc3O2)cc(OC)c1O (centres undefined)	2	4	-1	·	9	·
CCC(C(=O)N1CCN(c2cccc(Cl)c2)CC1)c1ccccc1 (centres undefined)	25	0	-4	-59*	2	?
CN(C)c1cc[n+](CC(=O)N2CCCc3ccccc32)cc1	-3	-25	-4	?	3	8%
